Assay outcomes as filed in PubChem BioAssay.
Rin1-Abl PPI inh – blocks binding of human Rin1 to Abl; inhibition, % at 7.35 µM; TR-FRET Rin1/Abl binding, biochemical; AID 588664; actives 0.4% (n = 360,000); P00519+Q13671; in the data active means inhibition above about 5%, passing the limit was not always enough
PKA-R1A activ – activates the PKA-R1A holoenzyme complex. P00514+P68181. PKA-R1A dissociation, Cy5-IP20 fluorescence polarization; scaled: DMSO 0%, 113 µM cGMP 100%. activation, % at 11.4 µM. actives 0.083% (n = 340,000);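 active means percent activation above the mean of all tested compounds plus 3 SD, cut at about 19% in these data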;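 further: higher means more PKAc released from R1A so a rise in polarization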
PKA-R2B activ – activators of human PKA-R2B complex. activation, % at 11.4 µM. actives 0.079% (n = 340,000). P22694+P31323. AID 504700. PKA-R2B holoenzyme dissociation, Cy5-IP20 fluorescence polarization; R2B truncated from residue 108, S112A mutant; 0% DMSO only, 100% 113 µM cGMP;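 active means activation above a cutoff set at the mean over all compounds plus 3 SD, cut at about 18% in these data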;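 further: higher means more holoenzyme dissociation and a rise in polarization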
Target sequence (P31323 whole entry, looked up, other chains not shown, the tested form may be a part): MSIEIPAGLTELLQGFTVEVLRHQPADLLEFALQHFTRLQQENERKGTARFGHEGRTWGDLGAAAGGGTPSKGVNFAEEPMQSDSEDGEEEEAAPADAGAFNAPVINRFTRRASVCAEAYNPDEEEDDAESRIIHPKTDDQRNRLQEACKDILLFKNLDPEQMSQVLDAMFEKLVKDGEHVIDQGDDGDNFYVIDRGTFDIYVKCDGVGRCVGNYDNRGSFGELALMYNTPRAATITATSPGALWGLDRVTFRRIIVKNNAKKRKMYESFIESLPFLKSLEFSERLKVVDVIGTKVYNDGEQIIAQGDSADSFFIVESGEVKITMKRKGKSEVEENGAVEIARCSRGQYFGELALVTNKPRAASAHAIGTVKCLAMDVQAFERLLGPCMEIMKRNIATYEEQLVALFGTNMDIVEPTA
E coli Lon inh – inhibitors of E. coli Lon protease | purified E. coli Lon protease, fluorescence polarization | inhibition, % at 7.94 µM | actives 0.42% (n = 360,000) | AID 602123; in the data active means inhibition above about 13%, passing the limit was not always enough
IDE act – boosts human insulin-degrading enzyme activity in HEK cells; FAbeta-B cleavage, fluorescence polarization; 0% vehicle, 100% cell-free pure enzyme wells; activation, % at 5.96 µM; actives 0.073% (n = 340,000); AID 493087;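 active means activation above the mean of all tested compounds plus 3 SD, set per screening campaign, cut at about 17% in these data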
IDE inh – inhibitors of human insulin-degrading enzyme in cells; P14735; HEK cells, FAbetaB cleavage, fluorescence polarization; inhibition, % at 5.59 µM; actives 0.41% (n = 320,000); AID 434962;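 active means percent inhibition above the average of all tested compounds plus 3 SD, set per screening campaign, cut at about 16% in these data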;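 further: IDE supplied by intact live HEK cells; FP after avidin binding of uncleaved biotin substrate so inhibition keeps polarization high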
IDE cell inh cf – confirmation of human insulin-degrading enzyme inhibitors in cells | inhibition, % at 5.59 µM | HEK cells, FAbetaB cleavage, fluorescence polarization | actives 51% (n = 1,200) | shares compounds with IDE inh;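 active means mean inhibition across triplicate wells above the cutoff set by the earlier primary insulin-degrading enzyme screen, cut at about 16% in these data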
HEK293 tox – counter-screen for IDE inhibitors: cytotoxicity in HEK cells. shares compounds with IDE inh. HEK293 cytotoxicity, ATP luminescence. inhibition, % at 5.59 µM. actives 28% (n = 1,200); in the data active means inhibition above about 22%
IDE FP artifact – fluorescent artifact in IDE inhibitor FP assay; AID 588718; IC50, µM; 30 tested, under 10 active; FP counterscreen for fluorescent artifacts, IDE probe project; shares compounds with IDE inh; call rule not given here
Each line names hits and unclear results; the compound was inactive in the other large screens (follow-up assays come after a bar, where shown). Sampled rows, rich in hits. Any-hit rate of the full collection: about 1.3%.

CCN(CC)c1ccc(C=Nc2cccc(S(=O)(=O)N3CCOCC3)c2)c(O)c1	none
O=C(NN=Cc1c(O)ccc2ccccc12)c1ccc2c(c1)OCO2	IDE inh 30.0 | IDE cell inh cf 54.2 | HEK293 tox 111.7
CC(=O)O[C@@H]1C[C@H]2C(C)(C)C(=O)C=C[C@]2(C)[C@H]2CC[C@@]3(C)[C@H](c4ccoc4)OC(=O)[C@H]4O[C@]43[C@@]21C	IDE inh 18.1 | IDE cell inh cf inactive | HEK293 tox 58.2
O=C(Cn1c(=O)cnc2ccccc21)NC1CCC(O)CC1 (stereo unspecified)	none
C=CCOC(=O)C1=C(C)NC(=O)NC1/C=C/c1ccccc1OC (stereo unspecified)	IDE inh 20.8 | IDE cell inh cf inactive | HEK293 tox inactive
CC1CCN(CCc2nc3cc(NC(=O)NC4CCCCC4)ccc3n2C)CC1	IDE inh 19.2 | IDE cell inh cf inactive | HEK293 tox inactive
CCOC(=O)C1=C(CSc2nc(C)cc(C)c2C#N)OC(N)=C(C#N)C1c1cccs1 (stereo unspecified)	IDE inh 23.0 (no result: Rin1-Abl PPI inh, PKA-R1A activ, PKA-R2B activ, E coli Lon inh, IDE act) | IDE cell inh cf inactive | HEK293 tox inactive
O=C(NCCCn1ccnc1)C(F)(F)C(F)(F)C(=O)NCCCn1ccnc1	none
Cc1c(-c2cccc(Cl)c2)nc2ccccc2c1C(=O)OCC(=O)Nc1ccc2c(c1)OCO2	IDE inh 17 | IDE cell inh cf inactive | HEK293 tox 23
Cc1ccc(OCCCN2CCC(C(O)(c3ccccc3)c3ccccc3)CC2)cc1	none (no result: Rin1-Abl PPI inh, PKA-R1A activ, PKA-R2B activ, IDE act, IDE inh)
O=C(CNC(=O)c1cccs1)NCC(=O)OCC(=O)c1ccccc1	none
CCCC(c1nnnn1CC(=O)OCC)N(Cc1cc2ccc(C)cc2[nH]c1=O)C1CCCC1 (stereo unspecified)	none
O=C(/C=C/c1ccc(N2CCC(c3ccccc3)=N2)cc1)c1ccccc1	IDE inh 112 (no result: Rin1-Abl PPI inh, PKA-R1A activ, PKA-R2B activ, E coli Lon inh, IDE act) | IDE cell inh cf 63 | HEK293 tox inactive
O=C(Cn1[nH]c(=O)c2ccccc2c1=O)OCC(=O)c1ccc(F)cc1	none
CC(=O)N1CCOc2ccc(S(=O)(=O)NC(C)c3ccccc3)cc21 (stereo unspecified)	none
O=C(C1CC1)N1CCc2cc(Br)cc(S(=O)(=O)NCc3ccco3)c21	none
O=C(Nc1ccc2oc(-c3ccncc3)nc2c1)c1ccc2c(c1)OCCO2	IDE inh 17 | IDE cell inh cf inactive | HEK293 tox 33
COc1ccc(/C=C/C(=O)c2c(O)cc(C)oc2=O)c(OC)c1	IDE inh 19.9 | IDE cell inh cf inactive | HEK293 tox inactive
COc1cccc(C2=CC(c3ccc(C)cc3)n3ncnc3N2)c1 (stereo unspecified)	none (no result: Rin1-Abl PPI inh, PKA-R1A activ, PKA-R2B activ, E coli Lon inh, IDE act)
Cc1cc(/C=C2\SC(=S)N(C)C2=O)c(C)n1-c1ccccc1O	IDE inh 27 | IDE cell inh cf 29 | HEK293 tox 47
O=C(Nc1cccc(C(F)(F)F)c1)c1scc2c1OCCO2	none
CCOC(=O)Cc1csc(-n2sc3ccccc3c2=O)n1	IDE inh 16.5 | IDE cell inh cf inactive | HEK293 tox 28.1
COc1ccc(C)cc1NC(=O)CSc1nnc(-c2ccc(Br)cc2)o1	none
Cc1ccc(C)c2c1c1ccccc1n2C	none
CCOc1ccc(CCNC(=O)c2ccc(S(=O)(=O)N3CCCC3)cc2)cc1OCC	none
CN(CCc1ccccn1)C(=O)CC1C(=O)NCCN1Cc1ccc(-c2ccccc2)cc1 (stereo unspecified)	none
CCOc1cccc(C(=O)Nc2nc(-c3ccc(S(=O)(=O)N4CCOCC4)cc3)cs2)c1	IDE inh 23.0 | IDE cell inh cf inactive | HEK293 tox 37.8
CN1C(=O)c2cccc3c(N(C)C)ccc(c23)C1=O	IDE inh 46 | IDE cell inh cf 52 | HEK293 tox inactive
O=c1c(O)c(-c2cccs2)oc2ccccc12	none
CCOC(=O)N1CCN(c2ccnc3cc(Cl)ccc23)CC1	IDE inh 37.1 | IDE cell inh cf 19.9 | HEK293 tox inactive
Cc1cc(OCC(=O)Nc2ccc(Br)cc2)cc2c1C(=O)CC(C)(C)O2	IDE inh 17 (no result: PKA-R1A activ, PKA-R2B activ, IDE act) | IDE cell inh cf inactive | HEK293 tox inactive
CC(C)CC1C(=O)N(Cc2cn(CCC3OCCCO3)nn2)CCS(=O)(=O)N1Cc1ccc(-c2ccc(Cl)c(Cl)c2)cc1 (stereo unspecified)	none (no result: IDE act, IDE inh)
COC(=O)C1=C(C)N(c2ccc(F)cc2)/C(=C/c2ccc(O)cc2)C1=O	IDE inh 19.5 | IDE cell inh cf 76.3 | HEK293 tox inactive
Oc1c(Cl)cc(Cl)cc1/C=C/c1ccc2cccc(O)c2n1	IDE inh 33 | IDE cell inh cf 54 | HEK293 tox inactive
COc1ccc(Cl)cc1C(=O)NCCCSc1ccccc1	none
CCc1ccc(S(=O)(=O)Nc2cc3c(cc2N2CCOCC2)n(C)c(=O)c(=O)n3C)cc1	none
O=C(OCN1C(=O)c2ccccc2C1=O)C1CCCCC1	none
Brc1ccc2nc(-c3ccccc3)c(Cc3ccsc3)n2c1	none (no result: PKA-R1A activ, PKA-R2B activ, IDE act, IDE inh)
Cc1cccc(NC(=O)CSc2nncn2-c2ccccn2)c1	none
O=C(C1=NN(c2ccccc2)C2C(=O)N(c3ccccc3)C(=O)C12)c1ccccc1 (stereo unspecified)	IDE inh 18.7 | IDE cell inh cf 23.1 | HEK293 tox inactive
O=C1CCc2ccccc2O1	none
Cc1cccc(C(=O)NCC(c2ccc(F)cc2)N2CCOCC2)c1 (stereo unspecified)	IDE inh 16 | IDE cell inh cf inactive | HEK293 tox inactive
CCOc1ccc(-c2c(C(=O)N/N=C/c3ccoc3)nnn2-c2nonc2N)cc1	none
Cc1nc2ncnn2c(N2CCCC(C(=O)Nc3ccc4c(c3)CCC4)C2)c1C (stereo unspecified)	IDE inh 17 | IDE cell inh cf inactive | HEK293 tox 44
Cc1c(NS(=O)(=O)c2ccc(NCC3CCCO3)c([N+](=O)[O-])c2)c(=O)n(-c2ccccc2)n1C (stereo unspecified)	none
CCC(=O)N1CCN(c2ccnc3cc(Cl)ccc23)CC1	none
O=C(Nc1ccc2oc(-c3cccnc3)nc2c1)c1ccc2c(c1)OCCO2	IDE inh 18 | IDE cell inh cf 18 | HEK293 tox inactive | IDE FP artifact inactive
CC1=NN(c2ccccc2)C(=O)/C1=C/C=C/C=C/N(C)C	IDE inh 18.3 | IDE cell inh cf inactive | HEK293 tox 27.1
CN(C)c1nc(SCC(=O)Nc2ccc(Cl)c(Cl)c2)nc(N2CCOCC2)n1	IDE inh 22.9 | IDE cell inh cf inactive | HEK293 tox 26.9
